According to PubChem BioAssay (Tox21):
Results filed as inconclusive are left out. Entries that show only a call come without a potency. Unmarked numbers belong to inactive results. Calls of active or inactive are those of the source. The call rests on the fitted dose curve; in most records, active means well fitted cell-killing curve with a large enough effect in the repeat runs; inconclusive means weak or mixed curves, or effect the other way; inactive means flat fitted curve, though single readings scatter.

Test: Human pregnane X receptor (PXR) small molecule agonists, qHTS cell viability counter screen (AID 1346977); further: nearly all actives have a fitted effect of over 50% in size
Details: PXR-Luc HepG2 viability, CellTiter-Fluor, 24 h; series mostly up to 92.4 µM
Excerpt: U.S. Tox21 Program National Center for Advancing Translational Sciences [NCATS] NIH Chemical Genomics Center [NCGC] U.S. Environmental Protection Agency [EPA] National Institutes of Environmental Health Sciences [NIEHS] National Toxicology Program [NTP] U.S. Food and Drug Administration [FDA] Tox21 Assay Overview: The human pregnane X receptor (hPXR) regulates the expression of several drug metabolizing enzymes and induction of these proteins is a major mechanism for developing drug resistance in cancer. One such key enzyme catalyzing the drug metabolism is cytochrome P450 3A4 (CYP3A4). Changes in CYP3A4 expression affect drug metabolism, thereby reducing the therapeutic efficacy and altering toxicological response to a drug and which finally causes adverse drug interaction. To screen Tox21 libraries for compounds that activate hPXR-mediated CYP3A4 gene expression, PXR-Luc HepG2 cells were used. Also cytotoxicity of the compounds was tested in parallel by measuring the cell viability using CellTiter-Fluor assay system in the same wells.
Tox21 Assay Protocol Summary: PXR-Luc HepG2 cells were dispensed at 2,000 per well in 5uL of assay medium containing 5% charcoal-stripped FBS into white solid bottom 1536-well plates (Corning Life Sciences, Corning, NY) using a Multidrop Combi (Thermo Scientific, Waltham, MA) dispenser. The assay plates were incubated at 37 C and 5% CO2 for 5hr, and then 23nL of compounds dissolved in DMSO and positive control were transferred using a Pintool station (Wako, San Diego, CA). The assay plates were incubated at 37C and 5% CO2 for 24hr. For cytotoxicity read, after 23hr incubation at 37C, 1uL CellTiter-Fluor reagent (Promega Corporation, Madison, WI) was added to each well of the assay plates using Flying Reagent Dispenser (FRD, Aurora Discovery, San Diego, CA). After 1hr incubation at 37C and 5% CO2, the fluorescence signal was quantified using a ViewLux plate reader (PerkinElmer, Shelton, CT).

Row | SMILES | Potency | activity change, negative = cytotoxicity
1 | CCCCC(CC)COCCO (stereo not given) | inactive | 
2 | Cc1cccc(C)c1OCC(C)N (stereo not given) | inactive | 
3 | N#Cc1ccc(C(=O)O)cc1 | inactive | 
4 | CC(C)N(c1ccccc1)C(C)C | inactive | 
5 | CC(C)CCCCOC(=O)c1ccccc1C(=O)OCCCCC(C)C | inactive | 
6 | CCOc1cc(NC(C)=O)ccc1C(=O)OC | inactive | 
7 | CC(CN)CC(C)(C)CCN (stereo not given) | inactive | 
8 | CC(C)C[C@H](NC(=O)CNC(=O)[C@H](Cc1ccc(O)cc1)NC(=O)[C@H](CO)NC(=O)[C@H](Cc1c[nH]c2ccccc12)NC(=O)[C@H](Cc1cnc[nH]1)NC(=O)[C@@H]1CCC(=O)N1)C(=O)N[C@@H](CCCN=C(N)N)C(=O)N1CCC[C@H]1C(=O)NCC(N)=O (stereo in doubt) | inactive | 
9 | OCCN(CCO)c1cccc(Cl)c1 | inactive | 
10 | CC(C)C(=O)OCCc1ccccc1 | inactive | 
11 | O=C(CCN1CCN(CCO)CC1)N1c2ccccc2Sc2ccc(C(F)(F)F)cc21 | inactive | 
12 | O=C(O)C(=O)Cc1ccccc1 | inactive | 
13 | CC(=O)NCc1c(I)c(NC(C)=O)c(I)c(C(=O)O)c1I | inactive | 
14 | CC1(CO)CN(c2ccccc2)NC1=O (stereo not given) | inactive | 
15 | CCOC(=O)/C=C/c1ccccc1 | inactive | 
16 | CC(=O)N[C@@H](CCC(=O)O)C(=O)O | inactive | 
17 | O=C(OCC1(COC(=O)c2cccnc2)CCCC(COC(=O)c2cccnc2)(COC(=O)c2cccnc2)C1O)c1cccnc1 | inactive | 
18 | O=C(OCC(COC(=O)c1cccnc1)(COC(=O)c1cccnc1)COC(=O)c1cccnc1)c1cccnc1 | inactive | 
19 | CC(C)(C)OC(=O)c1ccc(O)cc1 | inactive | 
20 | O=C(NCCN1CCOCC1)c1ccc(Cl)cc1 | inactive | 

Row | SMILES | Potency | activity change, negative = cytotoxicity
21 | CCCCCCCCC1CCC(=O)O1 (stereo not given) | inactive | 
22 | O=C(O)c1ccc(Cl)cc1Cl | inactive | 
23 | Cc1ccccc1N=O | inactive | 
24 | O=C1c2ccccc2C(=O)c2cc(S(=O)(=O)O)ccc21 | inactive | 
25 | Cc1cccc(OCC(O)CNC(C)(C)C)c1C (stereo not given) | inactive | 
26 | CC[C@H](C)C(=O)O[C@H]1C[C@H](O)C=C2C=C[C@H](C)[C@H](CC[C@@H](O)C[C@@H](O)CC(=O)O)[C@H]21 | inactive | 
27 | CC(C)C(=O)OCc1cccc(OC(=O)[C@@H]2N3C(=O)[C@@H](NC(=O)Cc4ccccc4)[C@H]3SC2(C)C)c1 | inactive | 
28 | CC(C)NCC(O)COc1ccc(COCCOC(C)C)cc1 (stereo not given) | inactive | 
29 | CC(C)c1ccc2cc(C(C)C)ccc2c1 | inactive | 
30 | CC(N)C(=O)OC(C)(C)Cc1ccc(Cl)cc1 (stereo not given) | inactive | 
31 | CCCCCCOc1ccccc1C(N)=O | inactive | 
32 | O=S(O)(O)=S |  | -0.159% [at 8.39 µM]
33 | N[C@@H](COP(=O)(O)O)C(=O)O |  | 17.9% [at 19 µM]
34 | CC(C(=O)O)c1ccc2c(c1)CC(=O)c1ccccc1S2 (stereo not given) | inactive | 
35 | NCCS | inactive | 
36 | CCCCCCOC(=O)CC | inactive | 
37 | CCCCCCN | inactive | 
38 | Nc1ccc(S(=O)(=O)Nc2ccc(Cl)nn2)cc1 | inactive | 
39 | CCCCCCCCSCC | inactive | 
40 | CC(CO)c1ccccc1 (stereo not given) | inactive | 
